Measurements published in PubChem BioAssay AID1671193 (National Center for Advancing Translational Sciences (NCATS), 2021).
Screen size: about 150,000 compounds; about 180 (0.12%) were called active. Entries that show only a call come without a potency. Not shown: some 6% with an inconclusive outcome. This excerpt belongs to a sample that is enriched for actives. A number with no mark means an inactive call. Calls follow the shape of the dose curve; as a rule, active = well fitted cell-killing curve with a large enough effect; inconclusive = small, poorly fitted or top-dose-only effect, or effect the other way; inactive = flat fitted curve, though single readings scatter.

Experiment: GF-AFC viability counterscreen for inhibitors of alpha-synuclein gene (SNCA) expression; also: nearly all actives have a fitted effect of over 30% in size
Settings: HEK-293-SNCA-luc viability, GF-AFC fluorescence, 24 h; series mostly up to 57.1 µM
Excerpt: Assay Submitter (PI): Daniel R. Scoles Ph.D.
Department of Neurology, University of Utah, Salt Lake City, Utah
Accumulation of alpha-synuclein is a main underlying pathological feature of Parkinson's disease (PD) and alpha-synucleinopathies, for which lowering expression of the alpha-synuclein gene (SNCA) is a potential therapeutic avenue. Using a cell-based luciferase reporter of SNCA expression we performed a quantitative high throughput screen (qHTS) of 155,885 compounds in dose response. The screening assay was generated using genome editing to insert the luciferase gene downstream and in frame of the SNCA gene in HEK-293 cells (1). A viability counterscreen using GF-AFC was used to eliminate cytotoxic and false positive compounds. After in silico analysis (clustering, removal of frequent hitter nuisance chemotypes), inhibitor compounds from the primary screen were selected for follow up and re-tested at 11-doses in the SNCA-luc cells (luciferase and GF-AFC confirmation), and in CMV-luc expressing cell line to flag general transcriptional repressors.
Described herein are the results of the GF-AFC viability counterscreen for SNCA inhibitors; inactivity (no decrease in fluorescence signal, not cytotoxic) is the desired output for this assay.
1. Dansithong, W., Paul, S., Scoles, D. R., Pulst, S. M., and Huynh, D. P. (2015) Generation of SNCA Cell Models Using Zinc Finger Nuclease (ZFN) Technology for Efficient High-Throughput Drug Screening. PLoS ONE 10, e0136930.
SEQUENCE No. (e.g., 1, 2, 3, etc.); […] (e.g., Cells, Incubation, Reagent, etc.); VALUE; DESCRIPTION
1; Cells; 4 uL; Dispense 1500 HEK-293-SNCA-luc cells/well into Greiner 1536-well white / solid bottom tissue culture treated plate. The plate was covered with metal lids with gas-exchange holes.
2; Incubate; 24 hours; Incubate at 37C, 5% CO2, 95% RH.
3; Compounds; 23 nL; Compounds and controls were transferred via a Kalypsys Pin Tool (Wako USA) equipped with a 1536-slotted pin array. The plate was covered with metal lids with gas-exchange holes.
4; Incubate; 24 hours; Incubate at 37C, 5% CO2, 95% RH.
5; Dispense; 1 uL; Dispense Gly-Phe-7-amino-4-trifluoromethylcoumarin (GF-AFC, prepared at 125 uM in PBS) was added. The plate was covered with metal lids with gas-exchange holes.
6; Incubate; 30 min; Incubate at 37C, 5% CO2.
7; Detector; Fluorescence; Measure fluorescence with ViewLux microplate reader (PerkinElmer) equipped with 405/10 excitation and 540/25 emission filters.
8; Dispense; 3 uL; Dispense ONE-Glo ([…]) lucifase detection reagent was added to each well. Plates were covered with metal lids with gas-exchange holes.
9; Incubate; 15 min; Incubate at room temperature.
10; Detector; Luminescence; Measure luminescence with ViewLux microplate reader (PerkinElmer) equipped with clear filters.
NOTES (numbers refer to sequence above)
1; HEK-293-SNCA-luc were cultured and suspended in phenol-red free DMEM (4.5 g/L glucose, 25 mM HEPES, cat #21063 (Thermo)).
3; Compounds were added to the assay plate in an 11-point intra plate dose response, 1:3 titration in DMSO with a final concentration range of […]. Vehicle-only plates, with DMSO being pin-transferred to every well, were inserted at the beginning of screening runs to confirm expected assay performance. Activity was normalized to wells containing medium only (-100% activity, full inhibition) and SNCA-luc cells treated with DMSO vehicle control (0% activity), contained on the same plate as test samples.
10; Signals were analyzed, and dose-response curves were fit using the Hill equation. Compounds in curve classes -1.1, -1.2, -2.1, -2.2 in the SNCA-luc assay were considered active. Compounds were eliminated from further consideration if also active (curve class -1.1, -1.2, -1.3, -1.4, -2.1, -2.2, -2.3, -2.4) in the GF-AFC cytotoxicity assay.

Compound | Potency | activity change, negative = cytotoxicity
CC(C)C(=O)N1CCC2(CC1)OC(=O)N(Cc1ccccc1F)C2(C)c1ccccc1 (configuration not stated) | inactive | –
O=C(NCc1ccccc1F)c1nc2cccnc2n(C2CC2)c1=O | inactive | –
O=C1C2CN(Cc3ccc4[nH]ccc4c3)CCC2OCCN1Cc1ccccc1F (configuration not stated) | inactive | –
CCOc1ccccc1CN1CCC(Cc2nc(-c3cccnc3)n[nH]2)C1 (configuration not stated) | inactive | –
COC(=O)C1=C(C)N=C2SC=C(CC(=O)N3CCCC3)N2C1c1cccc(F)c1 (configuration not stated) | inactive | –
O=C(NCc1ccco1)[C@@H]1Cc2nc[nH]c2CN1CCCc1ccccc1 | inactive | –
O=C(NC1CCCc2c1[nH]c1c(Cl)cccc21)c1ccco1 (configuration not stated) | inactive | –
O=C(NCc1ccccc1)[C@@H]1Cc2nc[nH]c2CN1Cc1cccc(OC(F)(F)F)c1 | inactive | –
CN1CCC2(CC1)Cc1ccccc1CN(C(=O)c1cccc(Cl)c1)C2 | inactive | –
COCCOc1ccc(-c2noc([C@@H]3CCCN3C3CCC3)n2)cn1 | inactive | –
COc1ccc(-c2noc(C(=O)O)c2[C@@H](C)NS(=O)(=O)c2ccccc2)cc1 | inactive | –
O=C(NCc1cccc(C(F)(F)F)c1)c1nn(CCOc2ccccc2)c2c1CNCC2 | inactive | –
CC(NC(=O)c1ccc(OC(F)(F)F)cc1)C(=O)N1CCN(c2ccccn2)CC1 (configuration not stated) | inactive | –
O=C(Cc1ccc(F)cc1)N1CN=C(C2CCN(Cc3ccc(F)cc3)CC2)N1 | inactive | –
O=C(NCCC1CCN(C(=O)Nc2ccc(F)cc2)CC1)c1ccccn1 | inactive | –
Cc1ccc(S(=O)(=O)N2CCCN(C)c3ccccc32)cc1Cl | inactive | –
COCCN(C)Cc1ccc(CC2CCN(C(=O)C3(c4ccc(OC)cc4)CC3)CC2)cc1 | inactive | –
CC(C)Cc1ccc(CN2CCC3(CC2)Cc2ccccc2CNC3=O)cc1 | inactive | –
CC1=C[C@@H](CNS(C)(=O)=O)[C@H](C(C)C)C[C@H]1Cc1nnc(-c2ccncc2)o1 | inactive | –

Compound | Potency | activity change, negative = cytotoxicity
COc1ccccc1-c1nc(C(=O)NCc2cccs2)n2ccncc12 | inactive | –
O=C(c1ccco1)N1CCC(O)(c2ccccc2)[C@H](N2CCCC2)C1 (some centres not stated) | inactive | –
COc1ccc(NC(=O)C2(C)CN(C)Cc3ccc(Nc4cccc(OC)c4)nc32)cc1 (configuration not stated) | inactive | –
Cc1ccc(CN2CCCCCNC(=O)[C@H]3C[C@H](C(=O)N4CCc5ccccc5C4)C[C@H]32)o1 | inactive | –
COc1ccc(OC)c2nc(-c3cccc(C)c3)c(CN3CCCC(O)C3)cc12 (configuration not stated) | inactive | –
O=C1CCC2(C(=O)NCc3cccc(F)c3)CCC=C2N1C1CCCC1 (configuration not stated) | inactive | –
COc1cccc(-c2cn3c(n2)N(C(=O)Cc2ccccc2)CCC3)c1 | inactive | –
CC1=C[C@@H](CNC(C)C)[C@H](C(C)C)C[C@H]1Cc1nnc(-c2ccncc2)o1 | inactive | –
COc1ccc(CC(=O)N2CC[C@@H](CC(=O)O)[C@@H](CCN3CCNCC3)C2)cc1 | – | 6.71% [at 87.6 µM]
O=C(NCc1cccc(Cl)c1)C1CCc2nnc(-c3cccc(C(F)(F)F)c3)n21 (configuration not stated) | inactive | –
O=C(NCC1CC1)c1cn(C2CN(C(=O)C3CCOC3)C2)nn1 (configuration not stated) | inactive | –
O=C(Nc1ccc(Cl)cc1)NC1CCN(C(=O)c2ccc(-c3cncnc3)cc2)CC1 | – | 0.645% [at 12.5 µM]
O=C(Nc1cc(-c2cccnc2)nn1-c1ccccc1)c1ccccc1F | inactive | –
COc1ccc(NC(=O)N2CCCC(Cc3noc(-c4ccccc4)n3)C2)cc1 (configuration not stated) | inactive | –
CN(C(=O)CN1C(=O)NC2(CCOCC2)C1=O)c1ccccc1 | inactive | –
CN(C)Cc1cccc(-c2cc(-c3ccncc3)c3cncn3c2)c1 | inactive | –
O=C(CCC[C@H]1NC[C@@H]2C[C@H]1CN(Cc1ccccc1)C2)N1CCN(C2CCCCC2)CC1 | inactive | –
COc1ccc(N2CCN(c3nc(C(=O)NC4CCCCCC4)cs3)CC2)cc1 | inactive | –
Cn1nccc1C(=O)NCCC1CCN(C(=O)Nc2ccccc2)CC1 | inactive | –

Compound | Potency | activity change, negative = cytotoxicity
O=C(C1CCCC1)N1CCc2nc(C3CC3)nc(-c3ccc(O)cc3)c2C1 | inactive | –
Cc1cccc(CN2CCCN(Cc3ccncc3)C(c3ccccc3)CC(=O)NCC2)c1 (configuration not stated) | inactive | –
O=C(c1cccc(O)c1)N1CCNc2cnc(Nc3cccc(F)c3)nc2C1 | inactive | –
Cc1cccnc1CN1CCN(C(=O)Cn2nnnc2CN2CCCC2)CC1 | inactive | –
COCCN1CCOC2(CCN(Cc3ccc(C(C)C)cc3)CC2)C1=O | inactive | –
COc1ccc(C(=O)N2CCC3(CC2)N(c2ccccc2)C(=O)CS3(=O)=O)cc1F | inactive | –
Cc1cc(N2CCC3(CC2)CC(c2ccccc2)C(=O)N3C)ncn1 (configuration not stated) | inactive | –
O=C(C[C@@H]1CCNC[C@@H]1Cc1cc(CC2CCCCC2)on1)NC1CCCCC1 | inactive | –
COc1ccc2c(c1)OCC(C(=O)NCc1cc3cc(OC)ccc3[nH]1)C2 (configuration not stated) | inactive | –
CC(=O)NC[C@H]1COCc2nc3cc(NC(C)=O)ccc3n21 | inactive | –
Cc1ccc(F)cc1S(=O)(=O)N1CCC(OC2CCN(Cc3ccccc3)CC2)CC1 | inactive | –
O=c1cc(-c2ccccn2)oc2c(-c3ccccc3F)nccc12 | inactive | –
COC(=O)[C@@H]1Cc2ncn(Cc3ccccc3)c2CN1C(=O)CC(C)(C)C | inactive | –
CC(CCc1ccccc1)NC(=O)CN1C(=O)NC(c2ccccc2Cl)C2=C1COC2=O (configuration not stated) | inactive | –
COc1ccccc1CN1Cc2cc(NC(=O)C3CCCC3)ccc2OC(C)C1=O (configuration not stated) | inactive | –
COc1ccccc1-c1cccc(CN2CCCC(C(=O)NCC3CC3)C2)c1 (configuration not stated) | inactive | –
CC(=O)c1c(C)nn(C(C)CC(=O)N2C[C@H]3CC=CC[C@H]3C2)c1C (some centres not stated) | inactive | –
O=C(NC1CCN(c2cc(-c3cccs3)[nH]n2)C1)c1ccc(Br)cc1 (configuration not stated) | inactive | –
COc1cccc(-c2cc(-c3nc(-c4ccc5nc[nH]c5c4)no3)[nH]n2)c1 | inactive | –
